High-throughput results (PubChem BioAssay)
This is a sample that favours compounds with a hit; in the whole collection about 2.9% have one here.
A549 tox: kills or reduces viability of A549 cells in Nrf2 counter-screen | A549 ARE-Fluc cells, CellTiter-Fluor viability, 18-24 h | Potency, µM (doses to about 46 µM), inactives show at the top dose activity change, negative = cytotoxicity, most hits filed as inhibitors | hit rate 0.16% among 390,000 | AID 504648; further: on the % scale 0 is the no-effect control and ±100 the full control effect
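Cytotoxicity counterscreen: CellTiter-Fluor fluorescence was measured in A549 ARE_Fluc cells after 18-24 h of compound exposure in a concentration series. The subsequent BugLite luminescent read reports ARE-luciferase activity.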
ATXN viability: cell viability loss in ATXN counter-screen. Potency, µM (highest dose often 56.7 µM), actives largely listed as cytotoxic. hit rate 0.49% among 400,000. AID 651635. S2 cells (HEK-293 line with an ATXN2-luciferase reporter) viability, CellTiter-Fluor protease fluorescence, 24 h; further: nearly all actives have a fitted effect of over 40% in size
Nrf2 inh: Nrf2 pathway inhibition. A549 ARE-Fluc reporter, luciferase luminescence, 18-24 h. Potency, µM (series often up to 46 µM), for the others: top-dose activity change, negative = inhibition, most hits filed as inhibitors. hit rate 2.1% among 360,000. AID 504444; further: on the % scale 0 is the no-effect control and ±100 the full control effect; nearly all actives have a fitted effect of over 60% in size
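Nrf2 function is reported as luminescence of an ARE-controlled luciferase in A549 cells. Compounds were tested at several concentrations, and a CellTiter-Fluor read on the same wells flagged cytotoxicity.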
ATXN2 expr inh: reduces ATXN2 reporter expression in HEK-293 cells. Potency, µM (doses to about 57 µM), for the others: top-dose activity change, negative = inhibition, usual class: inhibitors. HEK-293 ATXN2-luciferase reporter, luminescence, 24 h. hit rate 0.72% among 360,000; further: on the % scale 0 is the no-effect control and ±100 the full control effect; nearly all actives have a fitted effect of over 55% in size
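qHTS (up to 57 uM final) was run with 24 h compound exposure of reporter cells at 37 °C. Each well was multiplexed: SteadyGlo luminescence measured ATXN2-luciferase expression after a fluorogenic Gly-Phe-AFC viability readout (25 uM final).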
Nrf2 activator: Nrf2 pathway activation; AREc32 ARE-luciferase reporter (MCF7-derived line), luminescence, 24 h; hit rate 0.31% among 410,000; Potency, µM (series often up to 46.1 µM), for the others: at the highest dose activation, actives largely listed as activators; further: % of control where 0% means no effect; nearly all actives have a fitted effect of over 65% in size
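For detection, Steady-Glo was added and plates sat 30 min at RT; before that, AREc32_Fluc cells grown overnight in OPTI-MEM/5% FBS had been treated with 23 nL compound for 24 hr at 37 deg C.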
Starred values were filed as active, the others as inactive; i = inactive; ? = inconclusive; . = no result shown; ! = not confirmed by another sample; [ ] = remark or other dose. The call rests on the fitted dose curve; in most records, active means well fitted curve in the direction sought with a large enough effect; inconclusive means small, poorly fitted or top-dose-only effect, or another doubt; inactive means no such curve, though single readings can be large; an effect the other way counts as inactive or inconclusive. Potency means the concentration at half of the fitted maximal effect.

SMILES | A549 tox | ATXN viability | Nrf2 inh | ATXN2 expr inh | Nrf2 activator
O=C(c1ccc(Cl)c(S(=O)(=O)N2CCCCC2)c1)N1CCN(c2ccccc2)CC1 | -18.0% | i | 23.1µM* | -25.6% | -0.6%
O=C1C(Cl)=C(NCCc2ccccc2)C(=O)N1CCc1ccccc1 | 0.0% | i | 13.2% | 14.9% | 3.3%
CCCCS(=O)(=O)c1oc(-c2ccc(F)cc2)nc1S(=O)(=O)c1ccccc1 | ? | . | 20.6µM* | . | ?
Cc1nc2ccccn2c1-c1csc(NCc2ccco2)n1 | -6.3% | ? | ? | -0.6% | 5.1%
NC(=O)c1coc(-c2ccccc2)n1 | -2.7% | i | 11.4% | . | -0.3%
COc1ccc(NC(=O)c2c(C)oc3ccc(O)c(CN4CCCC(C)C4)c23)cc1Cl (stereo unspecified) | 0.9% | . | 11.4% | . | 10.2%
CC(C)Oc1ncnc2c1[nH]c1ccccc12 | -11.8% | i | 8.2µM* | . | 8.1%
Cc1ccccc1CCNC(=O)c1ccc(Cl)c(S(=O)(=O)N2CC(C)OC(C)C2)c1 (stereo unspecified) | -5.0% | ? | 5.17µM* | -35.1% | 2.3%
CCN1C(C(=O)c2ccccc2)=C(OC(=O)COc2ccc(C)cc2)c2ccccc2S1(=O)=O | ? | . | 23.1µM* | . | -0.9%
O=C1C(NS(=O)(=O)c2ccccc2)=C(N2CCN(c3ccc(F)cc3)CC2)C(=O)c2ccccc21 | -0.4% | i | -21.0% | -10.1% | 0.3%
COc1cc(/C=N/NC(=O)c2ccccc2O)ccc1OCC(=O)Nc1ccccc1 | -7.3% | ? | ? | 10.8% | 5.4%
O=[N+]([O-])c1ccc(/C=N\O)o1 | . | i | . | 2.5% | .
O=[N+]([O-])c1cc(O)c2ncccc2c1 | 0.0% | ? | -6.6% | 5.01µM* | ?
C[C@H]1[C@H](C)CC[C@]2(C(=O)O)CC[C@]3(C)C(=CC[C@@H]4[C@@]5(C)C[C@@H](O)[C@H](O)C(C)(C)[C@@H]5CC[C@]43C)[C@H]12 | ? | ? | ? | 0.0% | -1.0%
Cc1cc(C)nc(SCc2ccc(C(=O)N/N=C/c3ccccc3C(=O)O)cc2)n1 | -3.2% | i | 5.5% | -0.6% | 0.3%
O=C(C1CCCN(c2ncnc3c2nc2n3CCCCC2)C1)N1CCN(c2cccc(Cl)c2)CC1 (stereo unspecified) | 2.4% | 14.1µM* | 3.8% | . | -2.3%
C1=CC2CC1CC2CN1CCN(c2ccccc2)CC1 (stereo unspecified) | -9.0% | i | -11.8% | -5.9% | -0.3%
COc1ccc(S(=O)(=O)n2ccc(-c3ccc(OCCN(C)c4ccccn4)cc3)n2)cc1 | -8.3% | i | ? | -27.3% | 0.2%
CCc1cccc(C)c1NC(=O)c1cnn(-c2ccc(OC)cc2)c1C1CCN(C(=O)OC(C)(C)C)CC1 | -15.1% | . | 23.1µM* | . | -0.9%
CC(=O)N1CCc2cc(S(=O)(=O)NCCCN3CCCCC3)ccc21 | 2.3% | i | 0.6% | -0.1% | -0.1%
COc1ccccc1N1CCN(C(=O)C2c3ccccc3Oc3ccccc32)CC1 | ? | ? | 11.4% | -10.2% | -0.5%
COc1ccc(-n2c(=O)[nH]c3cc(C(=O)NCCc4ccccc4)ccc3c2=O)cc1OC | -12.7% | i | 13µM*! | 9.7% | 0.0%
Cc1ccc(S(=O)(=O)N2CCOCC2)cc1C(=O)Nc1nc(-c2ccccn2)cs1 | -12.2% | ? | 9.2µM* | ? | 1.4%
Cc1n[nH]c(C)c1C(=O)CC1(O)C(=O)N(Cc2ccccc2)c2ccc(Br)cc21 (stereo unspecified) | -7.5% | ? | -18.8% | 5.8% | -0.6%
Nc1ccc(Sc2cnn(-c3ccccc3)c(=O)c2Cl)cc1 | -6.5% | i | 3.7% | 6.5% | 15.8µM*
SMILES | A549 tox | ATXN viability | Nrf2 inh | ATXN2 expr inh | Nrf2 activator
COc1cc(OC)cc(C(=O)Nc2nc(-c3ccccc3)c(-c3ccccc3)o2)c1 | ? | i | 18.4µM* | ? | -0.3%
C=Cc1ccc(Cn2c(C)c(C(=O)NCc3ccccc3C(F)(F)F)sc2=O)cc1 | . | i | . | -19.3% | 6.0%
O=S(=O)(c1ccc(Oc2ccc3c(c2)OCO3)c(S(=O)(=O)N2CCOCC2)c1)N1CCOCC1 | -1.1% | . | -10.2% | . | .
NC(=O)C1CCCN(C(=S)Nc2ccccc2)C1 (stereo unspecified) | -0.4% | i | ? | -6.7% | -0.4%
O=C(Nc1nc(-c2ccccn2)cs1)c1ccc(Cl)s1 | ? | i | 2.59µM* | ? | 5.2%
O=C(CN1C(=O)/C(=C\c2ccccc2Cl)Sc2ccccc21)NCCCN1CCOCC1 | ? | ? | 20.6µM* | -31.1% | ?
COC(=O)c1[nH]c2cccc(Cl)c2c1NC(=O)CN1CCCCC1C (stereo unspecified) | 4.6% | i | 2.6% | -0.6% | -0.2%
Cc1ccc(NC(=O)c2cc(S(=O)(=O)NCCC3=CCCCC3)ccc2F)cc1F | ? | ? | 10.3µM* | ? | 0.5%
CC(=NNC(=S)Nc1ccc(C)cc1)c1ccccn1 | 11.6µM* | i | ? | -60.4% | 1.6%
COc1cc(OC)cc(-c2cc3ccccc3c(=O)o2)c1 | -0.6% | i | 24.0% | 12.1% | 12.6%
CCCCNC(=S)NNC(=O)c1csc2c1CCC(C)C2 (stereo unspecified) | 4.2% | ? | -19.0% | 0.5% | -0.7%
CC1CC1C(=O)OCC(=O)NNC(=O)c1ccc([N+](=O)[O-])cc1 (stereo unspecified) | -3.4% | i | -6.5% | -3.5% | -0.2%
Cc1cccnc1Nc1nc(-c2ccccc2)cs1 | 3.6% | i | ? | 123.4% | 3.16µM*
NC(=S)NNc1ccnc2cc(Cl)ccc12 | 0.3% | i | -4.4% | -14.5% | 5.6%
CCNC(=S)N(CCc1c(C)[nH]c2ccc(Cl)cc12)Cc1ccco1 | ? | i | 20.6µM* | 0.5%[11.3 µM] | -1.7%
CC(O)c1cccc(N=Cc2ccc3ccccc3c2O)c1 (stereo unspecified) | -2.8% | i | -2.8% | . | 0.4%
COc1ccc2nc(NC(=O)C3=NN(c4ccccc4)C(=O)CC3)sc2c1 | 2.2% | i | ? | 12.5% | 3.3%
COc1cc(CNc2ccc(O)cc2)cc(Br)c1OCc1ccccc1F | 14.6µM* | i | 5.17µM* | -25.0% | 16.6%
CCOc1nc(Nc2ccc(OC)c(Cl)c2)nc(N2CCN(c3ccc(OC)cc3)CC2)n1 | -7.2% | i | . | -5.9% | 5.1%
CC1=C[C@@H]2[C@@H]([C@@H](O)C[C@@]3(C)[C@H]2C[C@@H](C)[C@]3(O)C(=O)CO)[C@@]2(C)Cc3cnn(-c4ccccc4)c3C=C12 | . | . | . | -22.6% | .
COc1ccc(/C=C2\CN(Cc3ccccc3)C/C(=C\c3ccc(OC)c(O)c3)C2=O)cc1O | ? | ? | ? | 3.98µM* | -1.9%
Cc1ccc(S(=O)(=O)Nc2ccc(NC(=O)Nc3cccc(C(F)(F)F)c3)cc2)cc1 | ? | ? | 18.4µM* | ? | -2.9%
COc1ccc(-c2csc(NC(=O)C3CCCCN3S(=O)(=O)c3ccccc3)n2)cc1 (stereo unspecified) | -29.7% | i | 23.1µM* | -22.7% | 2.9%
N#CC1=C(SCC(=O)c2ccc(Br)cc2)NC2=C(C(=O)CCC2)C1c1ccco1 (stereo unspecified) | ? | i | 18.4µM* | -16.5% | 3.4%
